The list is not random: actives were taken first. Their share in the collection is about 6.5%.
Vaccinia Venus = inhibitors of vaccinia virus (Venus reporter). 330,000 compounds, 0.46% hits. AID 720580. Vaccinia virus Venus reporter expression, fluorescence. Potency, µM (doses to about 36.5 µM), for inactives: top-dose activity change, negative = inhibition, hits mostly inhibitors; calls by dose curve; tested in A549 cells; note: potency is the fitted concentration of half-maximal effect; nearly all actives have a fitted effect of over 30% in size
VACV mCherry inh = vaccinia inhibition (mCherry reporter); AID 720579; Vaccinia virus mCherry reporter infection, fluorescence; Potency, µM (doses to about 36.5 µM), inactives show at the top dose activity change, negative = inhibition, usual class: inhibitors; 310,000 compounds, 0.63% hits; calls by dose curve; tested in A549 cells; note: potency is the fitted concentration of half-maximal effect; nearly all actives have a fitted effect of over 35% in size
HCMV antiviral = human cytomegalovirus inhibition | HFF cells, HCMV-luciferase reporter, 72 h; active compounds read low | activity change, negative = inhibition, % at 57.5 µM | 410,000 compounds, 4.5% hits | AID 1259415; in the data active = activity change below about -60%; inconclusive = no clear call, values can overlap the other calls; inactive = above about -39%
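Cell-based, HFFs, 1000 cells/well, 16 h 37C; cpds in DMSO + HCMV-luc, MOI 1 PFU/cell; 72 h 37C; OneGlo luminescence after 5 min RT; norm. to buffer vs Salinomycin 10uM.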
Marburg entry inh = blocks Marburg virus binding to or entry into cells; Marburg virus pseudotyped entry inhibition, cell reporter; Potency, µM (top dose mostly 37.8 µM), for inactives: top-dose activity change, negative = inhibition, hits mostly inhibitors; 300,000 compounds, 1.8% hits; AID 540276; calls by dose curve; tested in HEK293 cells; note: potency is the fitted concentration of half-maximal effect
FMDV inh = blocks foot and mouth disease virus; FMDV antiviral cell-based qHTS; Potency, µM (top dose mostly 57.9 µM), for inactives: top-dose activity change, negative = inhibition, usual class: inhibitors; 410,000 compounds, 1.2% hits; calls by dose curve; tested in HEK293T cells; note: read-out not given here; potency is the fitted concentration of half-maximal effect; nearly all actives have a fitted effect of over 45% in size
LASV entry inh = inhibitors of Lassa virus binding or cell entry; Lassa virus pseudotype entry inhibition, cell reporter; Potency, µM (doses to about 37.9 µM), without a hit: at the highest dose activity change, negative = inhibition, most hits filed as inhibitors; 300,000 compounds, 1.2% hits; AID 540256; calls by dose curve; tested in HEK293 cells; note: potency is the fitted concentration of half-maximal effect; nearly all actives have a fitted effect of over 50% in size
The depositor's hits bear a star; i = inactive; u = inconclusive; x = no result given; + = active, no number; ! = repeats disagree; [ ] = remark or other dose. % is set by controls: 0 for no effect and ±100 for the full control effect.

SMILES	Vaccinia Venus	VACV mCherry inh	HCMV antiviral	Marburg entry inh	FMDV inh	LASV entry inh
CCOc1ccc(N=C(NN)c2ccc3ccccc3n2)cc1	-16%	-13%	-69*	u	8.9µM*	u
COc1ccc(-c2nc3cc(NC(=O)c4ccc(C)cc4)ccc3o2)cc1Cl	-8%	-10%	-30	x	0%	11%[46.1 µM]
O=C(Nc1ccc2nc(SCC(=O)N3CCOCC3)sc2c1)c1cccc(Br)c1	-26%	-24%	-35	u	25µM*	-18%[46.1 µM]
CCN1CCc2c(sc(-n3cccc3)c2C(C)NC(=O)Nc2ccccc2C)C1 (stereo not drawn)	-7%	-6%	-67*	x	27%	-2%[46.1 µM]
Cc1ccc(/C=N/NC(=O)c2cc(C)oc2C)cc1	-18%	-27%	u	10µM*	17%	u
Cc1noc(C)c1C(=O)NCc1ccccc1Br	-9%	i	-7	-5%[46.1 µM]	-10%	2%[46.1 µM]
Cc1cccc(Nc2nnc(SC3CCOC3=O)s2)c1C (stereo not drawn)	-5%	i	-81*	u	-6%	-5%[46.1 µM]
COc1cc2nc(NCCc3cccc(C)c3)n3nc(-c4ccccc4)nc3c2cc1OC	-4%	i	-2	10%[46.1 µM]	0%	x
CC1CCCCC1NC(=O)COC(=O)c1ccc2c(c1Cl)C(=O)c1ccccc1C2=O (stereo not drawn)	x	x	-74*	u	-19%	-13%
CN(C)CC(=O)N[C@@H]1C=C[C@@H](CC(=O)NCCN2CCCCC2)O[C@@H]1CO	-10%	-7%	-15	x	0%	x
COC(=O)c1c(C)oc2ccc(N(C(=O)c3ccncc3)S(=O)(=O)c3ccc(OC)cc3)cc12	-27%[7.34 µM]	-29%[7.34 µM]	-95*	u	-22%	-27%[46.1 µM]
Cc1[nH]n(-c2ccccc2)c(=O)c1C(c1ccccc1[N+](=O)[O-])C(C#N)C#N (stereo not drawn)	x	x	38	x	u	x
COc1ccc2oc(-c3cccc(NC(=O)c4cc([N+](=O)[O-])ccc4N4CCOCC4)c3)nc2c1	3%	5%	11	u	-12%	u
CCN(CC(O)Cn1c2ccccc2c2ccccc21)S(=O)(=O)c1ccc(C)cc1 (stereo not drawn)	x	x	12	u	-8%	u
Cc1onc(-c2c(F)cccc2Cl)c1C(=O)Nc1nnc(C(F)(F)F)s1	x	x	-98*	x	u	x
O=C(NCC12CC3CC(CC(C3)C1)C2)c1cc2nc(-c3ccc(F)cc3)cc(C(F)(F)F)n2n1	-18%	-19%	2	x	-15%	25%[46.1 µM]
Cc1c(Cl)cccc1NC(=O)CSc1nc2ncccc2o1	-4%	14%	7	x	6%	-15%[46.1 µM]
CCCCC(=O)NC(c1ccccc1OC)c1ccc2cccnc2c1O (stereo not drawn)	-28%	7.9µM*	+	x	-16%	x
O=C1CCC[C@H]2[C@@H](Cc3ccccc3)[C@@H](NS(=O)(=O)c3cc(Cl)cc(Cl)c3)CC[C@]23CCCN13	x	x	28	x	x	x
COc1cccc(NC(=O)C(=O)NCC(c2cccnc2)N2CCN(c3ccccc3)CC2)c1 (stereo not drawn)	-14%	-15%	70	x	-1%	11µM*
COc1ccccc1-c1nnc(C2CCN(S(=O)(=O)c3ccccc3)CC2)o1	-11%	-14%	-12	-1%[46.1 µM]	3%	9%[46.1 µM]
COc1ccc(N2CCN(C(=O)c3ccc(CNS(=O)(=O)c4ccc(C)cc4)cc3)CC2)cc1	-26%	-23%	u	u	-28%	u
COc1ccccc1N1CCN(CCCCNC(=O)c2ccc3ccccc3c2)CC1	-11%	i	-7	8.9µM*	u	x
CC1=CCC2C(=O)N(c3ccc(C(=O)Nc4ccccc4Cl)cc3)C(=O)C2C1 (stereo not drawn)	x	x	-102*	x	0%	x
COc1cccc(Cn2c(=O)c(C)nc3cnc(N(C)C)nc32)c1	x	x	x	x	-9%	x
SMILES	Vaccinia Venus	VACV mCherry inh	HCMV antiviral	Marburg entry inh	FMDV inh	LASV entry inh
CC(C)Cc1ccc(C(C)C(N)=NCCc2ccccc2)cc1 (stereo not drawn)	-22%	u	-87*	2.2µM*	-30%	u
CCc1nc2ccccc2c(C(=O)OCC(=O)Nc2cccc(S(=O)(=O)NC3=NCCCCC3)c2)c1C	u	u	u	u	25µM*	22µM*
Cc1ccc(-n2nc3c(N4CCC(C(=O)NCCC(C)C)CC4)nnc(C)c3c2C)cc1	u	u	-9	x	-12%	15%[46.1 µM]
COc1ccc(CCNC(=O)c2ccc3c(c2)N(Cc2ccccc2C)C(=O)c2ccccc2S3)cc1OC	-15%	-18%	-79*	x	-22%	u
CC(=O)N1c2ccc(Cl)cc2C2OCCC2C1c1ccco1 (stereo not drawn)	-15%	-3%	-66*	-27%	-26%	5%
Cc1ccc(C(=O)Nc2ccc3oc(-c4ccc(C(C)(C)C)cc4)nc3c2)cc1	-11%	-8%	-11	x	u	-9%[46.1 µM]
O=C(CNc1cccc2ccccc12)N/N=C/c1ccc([N+](=O)[O-])o1	x	x	-95*	u	0%	u
Cc1ccc2c(c1)N(CCC(=O)NC(C)C)C(=O)CO2	-5%	-13%	-76*	u	0%	13%
CC(NC(=O)Nc1cc(Cl)ccc1Cl)c1c(-n2cccc2)sc2c1CCCC2 (stereo not drawn)	-12%	0%	-40	-6%[46.1 µM]	-9%	-3%[46.1 µM]
CCn1c(C)c(C(C)=O)c(NCc2ccccc2)nc1=S	-8%	-19%	-81*	-27%	51%	10%
CCCC1=Nc2cc(C(=O)NCCOC)ccc2Sc2ccccc21	-27%	u	-97*	u	-13%	u
O=C1c2cccc3c(N4CCCCC4)ccc(c23)C(=O)N1CCO	10%	-2%	17	u	6%	u
O=C(NC(Cc1c[nH]c2ccccc12)C(=O)N/N=C/c1cccnc1)c1cccs1 (stereo not drawn)	10%	-22%	-78*	u	-12%	u
CCN1CCc2nc(N)oc2CC1	-14%	-7%	-70*	u	-16%	-19%
CC(C)N(C(=O)CSc1nnc(NC(=O)C2CCC2)s1)C(C)C	-10%	-21%	11	u	24%	-17%
O=C(Nc1nccs1)C1CC(=O)N(CCc2ccc(F)cc2)C1 (stereo not drawn)	-14%	-12%	-62*	-12%[46.1 µM]	-14%	26%[46.1 µM]
CCn1nc(C)c2c(-c3ccccc3)cc(=O)n(C(C)C(=O)Nc3cccc(F)c3)c21 (stereo not drawn)	-6%	-11%	-33	x	-29%	0%[46.1 µM]
CCc1nc(SCc2ccc(OCC(C)C)cc2)n[nH]1	-20%	-22%	u	7.9µM*	6%	u
Cc1ccccc1NC(=O)/C=C/c1ccc([N+](=O)[O-])s1	167%	-18%	x	u	10µM*	u
CCSc1nc2ccccc2[nH]1	1%	-18%	0	1%	20%	0%
COc1ccc(NS(=O)(=O)c2cc(N/C(=N\S(=O)(=O)c3ccccc3)c3ccc(F)cc3)ccc2Cl)cc1	u	-21%	-30	12µM*	38%	u
CCOC(=O)N1CCN(S(=O)(=O)/C=C/c2ccccc2)CC1	x	x	-10	u	-12%	0%
CC(C)c1ccc(/C=N/n2c(-c3ccccc3)n[nH]c2=S)cc1	x	x	-66*	x	3%	x

Bioassay records as filed in PubChem BioAssay.
